Experimental data from PubChem BioAssay AID2653 (National Center for Advancing Translational Sciences (NCATS), 2010).
Inconclusive results are not listed. Values without a mark were called inactive. The call rests on the fitted dose curve; in most records, active means well fitted curve in the direction sought with a large enough effect; inconclusive means small, poorly fitted or top-dose-only effect, or another doubt; inactive means no such curve, though single readings can be large or run the other way.

Experiment: Secondary Assay for Activators of Human Pyruvate Kinase M2 isoform - Cell Titer Glo Cytotoxicity for Probe SAR; further: % of control where 0% means no effect
Settings: HeLa viability, CellTiter-Glo ATP luminescence, 24 h; series mostly up to 58.2 µM; activity change, negative = cytotoxicity: at the top concentration
Method in brief: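 Cytotoxicity read as ATP content (CellTiter-Glo luminescence) in HeLa cells after 24 h compound exposure at 37 C, following 24 h pre-plating at 500 cells/well; doxorubicin as control.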

**Q.** Which “activity change, negative = cytotoxicity” value does the source give for `Cc1ccc2nc(-c3ccc(C)o3)c(Nc3ccccc3)n2c1` here?
**A.** -26.6%

**Q.** With `CC(=O)Nc1ccc(S(=O)(=O)Nc2ccc(C)c(C)c2)cc1` as the molecule, how does the “activity change, negative = cytotoxicity” value read?
**A.** -3.49%

**Q.** For `O=S1(=O)N=C(Oc2ccc(Cl)cc2)c2ccccc21`, which “activity change, negative = cytotoxicity” value is on record?
**A.** 2.68%

**Q.** Which “activity change, negative = cytotoxicity” value does the source give for `O=C1CCc2cc(S(=O)(=O)Nc3ccccc3F)ccc2N1` here?
**A.** -28.6%

**Q.** With `Cc1ccc(NS(=O)(=O)c2cc3c(cc2Cl)CCC(=O)N3)cc1Cl` as the molecule, how does the “activity change, negative = cytotoxicity” value read?
**A.** -21.2%

**Q.** For `Cc1ccc(NS(=O)(=O)c2ccc3c(c2)CC(=O)N3)cc1C`, which “activity change, negative = cytotoxicity” value is on record?
**A.** -14.8%

**Q.** With `Cc1ccc(NS(=O)(=O)c2cccc(F)c2)cc1C` as the molecule, how does the “activity change, negative = cytotoxicity” value read?
**A.** -3.4%

**Q.** With `Cc1ccc(NS(=O)(=O)c2ccc3c(c2)NC(=O)CO3)cc1C` as the molecule, how does the “activity change, negative = cytotoxicity” value read?
**A.** -14.6%

**Q.** With `Nc1cc(S(=O)(=O)N2CCN(S(=O)(=O)c3ccc4c(c3)OCCO4)CC2)ccn1` as the molecule, how does the “activity change, negative = cytotoxicity” value read?
**A.** -8.75%

**Q.** For `O=C1c2ccccc2C(=O)N1c1cccc2ccncc12`, which “activity change, negative = cytotoxicity” value is on record?
**A.** 0.305%

**Q.** For `O=C1CCc2cc(S(=O)(=O)Nc3cccc(Cl)c3)ccc2N1`, which “activity change, negative = cytotoxicity” value is on record?
**A.** -11.9%

**Q.** With `Cc1ccc(-c2nc3ccccn3c2Nc2ccccc2C)o1` as the molecule, how does the “activity change, negative = cytotoxicity” value read?
**A.** -15.4%

**Q.** Which “activity change, negative = cytotoxicity” value does the source give for `Cc1ccc(N(C)S(=O)(=O)c2ccc3c(c2)CCC(=O)N3)cc1C` here?
**A.** -13.9%

**Q.** For `Cc1ccc2nc(-c3cccs3)c(Nc3ccccc3)n2c1`, which “activity change, negative = cytotoxicity” value is on record?
**A.** -11%

**Q.** With `CNc1cc2c(cc1S(=O)(=O)Nc1ccc(C)c(C)c1)CCC(=O)N2` as the molecule, how does the “activity change, negative = cytotoxicity” value read?
**A.** -25.8%

**Q.** For `O=C1CCc2cc(S(=O)(=O)Nc3ccncc3)ccc2N1`, which “activity change, negative = cytotoxicity” value is on record?
**A.** -16.1%

**Q.** With `O=C1c2ccccc2C(=O)N1C1CCCCC1` as the molecule, how does the “activity change, negative = cytotoxicity” value read?
**A.** -17.4%

**Q.** For `Cc1ccc(Nc2c(-c3ccc(C)o3)nc3cccc(C)n23)cc1`, which “activity change, negative = cytotoxicity” value is on record?
**A.** -28.8%

**Q.** For `CC(C)Nc1cccc(S(=O)(=O)N2CCCN(S(=O)(=O)c3ccc4c(c3)OCCO4)CC2)c1`, which “activity change, negative = cytotoxicity” value is on record?
**A.** -20.5%

**Q.** For `Cc1ccc(NS(=O)(=O)c2ccc3c(c2)CCCC(=O)N3)cc1C`, which “activity change, negative = cytotoxicity” value is on record?
**A.** -1.83%

**Q.** Which “activity change, negative = cytotoxicity” value does the source give for `Cc1ccc2nc(-c3ccc(C)o3)c(Nc3ccc(F)cc3)n2c1` here?
**A.** -24%

**Q.** Which “activity change, negative = cytotoxicity” value does the source give for `Cc1ccc(NS(=O)(=O)c2cc3c(cc2Cl)NC(=O)C3)cc1C` here?
**A.** -14.7%

**Q.** Which “activity change, negative = cytotoxicity” value does the source give for `O=C1CCc2cc(S(=O)(=O)Nc3ccc4ccccc4c3)ccc2N1` here?
**A.** -30.1%

**Q.** For `O=C1CCc2cc(Cl)c(S(=O)(=O)Nc3ccc(Cl)c(Cl)c3)cc2N1`, which “activity change, negative = cytotoxicity” value is on record?
**A.** -23.4%

**Q.** Which “activity change, negative = cytotoxicity” value does the source give for `Cc1cc(NS(=O)(=O)c2ccc3c(c2)CCC(=O)N3)ccc1F` here?
**A.** -7.09%

**Q.** Which “activity change, negative = cytotoxicity” value does the source give for `O=C1c2ccccc2C(=O)N1Cc1ccccn1` here?
**A.** -8.82%

**Q.** With `N#Cc1cccc(NS(=O)(=O)c2ccc3c(c2)CCC(=O)N3)c1` as the molecule, how does the “activity change, negative = cytotoxicity” value read?
**A.** 6.98%

**Q.** Which “activity change, negative = cytotoxicity” value does the source give for `Cc1ccc(NS(=O)(=O)c2ccc3c(c2)N(C)CCO3)cc1C` here?
**A.** -7.1%

**Q.** Which “activity change, negative = cytotoxicity” value does the source give for `O=C1NS(=O)(=O)c2ccccc21` here?
**A.** -2.53%

**Q.** Which “activity change, negative = cytotoxicity” value does the source give for `Fc1ccccc1-c1ccc(-c2nc3ccc(Cl)cn3c2Nc2ccc(Cl)cc2)o1` here?
**A.** 1.15%

**Q.** Which “activity change, negative = cytotoxicity” value does the source give for `O=C1c2ccccc2C(=O)N1c1noc2ccccc12` here?
**A.** -26.9%

**Q.** For `O=C1CCc2cc(S(=O)(=O)Nc3ccc(Cl)c(Cl)c3)ccc2N1`, which “activity change, negative = cytotoxicity” value is on record?
**A.** -17.3%
